Data taken from PubChem BioAssay (EPA / NIEHS).
A structure can be active in one record and inactive in another. Activity calls are given as the source filed them. Rule for the calls: active = hit-call score of the fitted dose curve at least 0.9, where 1 is the maximum; inactive = score below 0.9.

Assay: ATG_TGFb_CIS: Attagene CIS-FACTORIAL HepG2 Assay for human Transforming Growth Factor (TGF) (AID 2282967)
Conditions: HepG2 Attagene CIS TGFb reporter, mRNA transcription; actives raise or lower the signal
Description: ATG_CIS is a cell-based, multiplexed-readout assay that uses HepG2, a human liver cell line, with measurements taken at 24 hours after chemical dosing in a 24-well plate.ATG_TGFb_CIS is one of 52 assay component(s) measured or calculated from the ATG_CIS assay. It is designed to make measurements of mRNA induction, a form of inducible reporter, as detected with fluorescence intensity signals by Reverse transcription polymerase chain reaction (RT-PCR) and Capillary electrophoresis technology.Data from the assay component ATG_TGFb_CIS was analyzed into 1 assay endpoint. This assay endpoint, ATG_TGFb_CIS, was analyzed with bidirectional fitting relative to DMSO as the negative control and baseline of activity. Using a type of inducible reporter, measures of mRNA for gain or loss-of-signal activity can be used to understand the reporter gene at the transcription factor-level as they relate to the gene TGFB1. Furthermore, this assay endpoint can be referred to as a primary readout, because this assay has produced multiple assay endpoints where this one serves a reporter gene function. To generalize the intended target to other relatable targets, this assay endpoint is annotated to the growth factor intended target family, where the subfamily is transforming growth factor beta.
Human liver HepG2 cells are transiently transfected with multiple reporter transcription units (MRTUs) in 6-well plates using FuGene 6 reagent (Roche; 3 ml FuGene/1 mg DNA). The MRTU constructs are regulated by a cis-regulating element (promoter). […] A major difference between the CIS and TRANS system is that in CIS activities of endogenous TFs are measured, whereas the TRANS assay evaluates changes in activities of exogenous, chimeric NR-Gal4 proteins. […] At the end of 24 hour incubation, total RNA was isolated using TriZol reagent (Invitrogen). The isolated RNA is then reverse-transcribed using oligo(dT) primer and Mo-MLV reverse transcriptase (Invitrogen) with DNAse I (Ambion) treatment for 30 min. The one-tenth of the produced cDNA was amplified by PCR using Taq DNA polymerase (Invitrogen) and two reporter sequence-specific primers. The PCR products were fluorescently labeled by primer extension with 6-arboxyfluorescein (6-FAM) 5'-labeled reporter sequence-specific primer (2 min at 95 C, 20 s at 68 C and 10 min at 72 C) and these products were digested with 5U of HpaI (New England Biolabs) for 2h at 37 C. The fragments were purified using Qiaquick PCR columns (Qiagen), analyzed on an ABI 3130xL genetic analyzer (Applied Biosystems) with peak positions identified by using a set of X-rhodamine (ROX)-labeled MapMarker1000 molecular weight standards (BioVentures). The raw capillary electrophoresis data was processed using Attagraph software (Attagene).

Q: For `CN(C)CCC=C1c2ccccc2CCc2ccccc21`, which outcome is on record?
A: inactive

Q: For `OC[C@H]1O[C@@H](O[C@H]2[C@H](O)[C@@H](O)[C@H](O)O[C@@H]2CO)[C@H](O)[C@@H](O)[C@H]1O`, which outcome is on record?
A: inactive

Q: With `[O-]/[N+](=N\O)c1ccccc1` as the compound, how does the outcome read?
A: inactive

Q: Which outcome does the source give for `CCC(CC)CO` here?
A: inactive

Q: With `CC(=O)c1ccc(C)cc1` as the compound, how does the outcome read?
A: inactive

Q: With `CCOC(=O)CCCCCCCCC(=O)OCC` as the compound, how does the outcome read?
A: inactive

Q: For `C1CCCNCC1`, which outcome is on record?
A: inactive

Q: With `CCC(=O)OC(C)(C)C1CC=C(C)CC1` (stereo not given) as the compound, how does the outcome read?
A: inactive

Q: For `COC(=O)c1ccc(C(=O)OC)cc1`, which outcome is on record?
A: inactive

Q: With `C=C(C)C(=O)OCCN(C)C` as the compound, how does the outcome read?
A: inactive

Q: Which outcome does the source give for `CN(C)c1ccc(C=O)cc1` here?
A: inactive

Q: With `C[C@H](CCC(=O)O)[C@H]1CC[C@H]2[C@@H]3CC[C@@H]4C[C@H](O)CC[C@]4(C)[C@H]3CC[C@]12C` as the compound, how does the AC50 read?
A: 43 µM (active)

Q: For `c1ccc(Sc2ccccc2)cc1`, which outcome is on record?
A: inactive

Q: For `[Na+]`, which outcome is on record?
A: inactive

Q: For `CCC(=O)OCC=Cc1ccccc1`, which outcome is on record?
A: inactive

Q: With `CCC(=O)OC/C=C(\C)CCC=C(C)C` as the compound, how does the outcome read?
A: inactive

Q: Which outcome does the source give for `Nc1ccc(O)c(N)c1` here?
A: inactive

Q: With `CCCc1ccc(O)cc1` as the compound, how does the outcome read?
A: inactive

Q: With `O=S1(=O)CC=CC1` as the compound, how does the outcome read?
A: inactive

Q: For `CCOC(=O)C(=O)OCC`, which outcome is on record?
A: inactive

Q: For `Nc1cc([N+](=O)[O-])ccc1C(=O)O`, which outcome is on record?
A: inactive

Q: With `CCCCCC1C(=O)CCC1CC(=O)OC` (stereo not given) as the compound, how does the outcome read?
A: inactive

Q: Which outcome does the source give for `CCNC(=S)NCC` here?
A: inactive

Q: With `O=C(O)c1ccco1` as the compound, how does the outcome read?
A: inactive

Q: Which outcome does the source give for `C[N+](C)(C)CCO` here?
A: inactive

Q: With `FC(F)(F)c1ccc(Cl)c(Cl)c1` as the compound, how does the outcome read?
A: inactive

Q: Which outcome does the source give for `NC(N)=NC(N)=NCCc1ccccc1` here?
A: inactive

Q: Which outcome does the source give for `CCCCCCCCCO` here?
A: inactive

Q: Which outcome does the source give for `CC(=O)Nc1cc(S(=O)(=O)O)cc2cc(S(=O)(=O)O)c(N=Nc3ccccc3)c(O)c12` here?
A: inactive

Q: For `CCCCCCCC(=O)N(C)C`, which outcome is on record?
A: inactive

Q: For `OCCCO`, which outcome is on record?
A: inactive

Q: For `CCCC[N+](C)(CCCC)CCCC`, which outcome is on record?
A: inactive

Q: With `O=C(c1ccc(OCCN2CCCCC2)cc1)c1c(-c2ccc(O)cc2)sc2cc(O)ccc12` as the compound, how does the AC50 read?
A: 14.7 µM (active)

Q: And the outcome?
A: inactive

Q: With `C1COCO1` as the compound, how does the outcome read?
A: inactive

Q: For `CCC(C)(C)C1CCC(OC)CC1` (stereo not given), which outcome is on record?
A: inactive

Q: With `C=C(C)C(=O)OCCOCCOC(=O)C(=C)C` as the compound, how does the outcome read?
A: inactive

Q: For `CC(C)Cc1ccc(C(C)C(=O)O)cc1` (stereo not given), which outcome is on record?
A: inactive

Q: For `COC(=O)C(C)Oc1ccc(Oc2ncc(C(F)(F)F)cc2Cl)cc1` (stereo not given), which AC50 is on record?
A: 133 µM (active)

Q: With `CCCCCCCOC(C)=O` as the compound, how does the outcome read?
A: inactive
